Reference: the supplement of paper PMC10849652
Of roughly 7,900 targets only a part is listed; those with a hit were picked by preference. About 0.6% of all pairs of compound and target were hits.

Legend:
Experiment in all cases: log2 fold change, soluble protein after heating vs DMSO (PISA); higher = thermal stabilisation; K562 cells, 10 uM, 30 min; active = over 0.2 and 3.5 SD of the protein, either way, in both replicates (recomputed)
saracatinib = compound: CN1CCN(CCOc2cc(OC3CCOCC3)c3c(Nc4c(Cl)ccc5c4OCO5)ncnc3c2)CC1 [saracatinib]
In short: (§1)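 K562 cells at 2×10^6 cells/mL were treated with 10 μM compound for 30 min. Aliquots were heated for 3 min across 48°C-58°C, pooled, and extracted in PBS with 0.5% NP-40 at 4°C; soluble protein was the supernatant after 21,000xg for 90 min. Soluble protein was quantified by TMTpro 16plex LC-MS/MS with channel sums equalised, and reported as log2 fold change in thermal stability against DMSO controls, with values from duplicates.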

sotrastaurin = compound: CN1CCN(c2nc(C3=C(c4c[nH]c5ccccc45)C(=O)NC3=O)c3ccccc3n2)CC1 [sotrastaurin]
In short: as §1

alvocidib = compound: CN1CC[C@H](c2c(O)cc(O)c3c(=O)cc(-c4ccccc4Cl)oc23)[C@H](O)C1 [alvocidib]
In short: as §1

Tubastatin A = compound: CN1CCc2c(c3ccccc3n2Cc2ccc(C(=O)NO)cc2)C1 [Tubastatin A]
In short: as §1

[1] = compound: CNC(=O)C1=CC=CC=C1NC2=NC(=NC=C2Cl)NC3=C(C=C(C=C3)N4CCOCC4)OC
In short: as §1

defactinib = compound: CNC(=O)c1ccc(Nc2ncc(C(F)(F)F)c(NCc3nccnc3N(C)S(C)(=O)=O)n2)cc1 [defactinib]
In short: as §1

rucaparib = compound: CNCc1ccc(-c2[nH]c3cc(F)cc4c3c2CCNC4=O)cc1 [rucaparib]
In short: as §1

[2] = compound: CNc1nc(-c2ccc3c(N)n[nH]c3c2)cc(N2C[C@@H](C(=O)NC3CCCCC3)CC[C@H]2C)n1
In short: as §1

encorafenib = compound: COC(=O)N[C@@H](C)CNc1nccc(-c2cn(C(C)C)nc2-c2cc(Cl)cc(NS(C)(=O)=O)c2F)n1 [encorafenib]
In short: as §1

[3] = compound: COC(=O)[C@H](CCSC)NC(=O)C1=C(C=C(C=C1)NC[C@H](CS)N)C2=CC=CC=C2
In short: as §1

Measured: log2 fold change

HIC2 (UniProt Q96JB3)
Chain of UniProt Q96JB3 (Q96JB3 whole entry, looked up): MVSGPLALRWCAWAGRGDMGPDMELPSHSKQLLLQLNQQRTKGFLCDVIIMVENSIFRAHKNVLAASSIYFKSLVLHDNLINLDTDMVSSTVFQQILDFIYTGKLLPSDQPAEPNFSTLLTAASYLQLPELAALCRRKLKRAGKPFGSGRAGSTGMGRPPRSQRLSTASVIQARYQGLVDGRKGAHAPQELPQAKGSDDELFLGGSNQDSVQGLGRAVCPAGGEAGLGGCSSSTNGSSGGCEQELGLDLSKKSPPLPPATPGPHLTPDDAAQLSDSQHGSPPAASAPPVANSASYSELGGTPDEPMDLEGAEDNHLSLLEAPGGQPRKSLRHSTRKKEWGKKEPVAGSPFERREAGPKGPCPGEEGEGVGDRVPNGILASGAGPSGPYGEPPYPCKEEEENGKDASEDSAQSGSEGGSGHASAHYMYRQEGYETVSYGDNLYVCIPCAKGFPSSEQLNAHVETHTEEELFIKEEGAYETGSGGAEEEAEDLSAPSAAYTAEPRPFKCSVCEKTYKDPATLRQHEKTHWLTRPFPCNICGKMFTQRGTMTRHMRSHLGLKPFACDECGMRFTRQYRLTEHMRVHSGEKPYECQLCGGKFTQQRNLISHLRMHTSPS
inactive: saracatinib -0.152 | sotrastaurin -0.236 | alvocidib 0.033 | Tubastatin A -0.034 | [1] -0.011 | defactinib -0.008 | rucaparib 0.142 | [2] -0.019 | encorafenib 0.045 | [3] 0.089

GLRX3 (UniProt O76003)
Chain of UniProt O76003 (O76003 whole entry, looked up): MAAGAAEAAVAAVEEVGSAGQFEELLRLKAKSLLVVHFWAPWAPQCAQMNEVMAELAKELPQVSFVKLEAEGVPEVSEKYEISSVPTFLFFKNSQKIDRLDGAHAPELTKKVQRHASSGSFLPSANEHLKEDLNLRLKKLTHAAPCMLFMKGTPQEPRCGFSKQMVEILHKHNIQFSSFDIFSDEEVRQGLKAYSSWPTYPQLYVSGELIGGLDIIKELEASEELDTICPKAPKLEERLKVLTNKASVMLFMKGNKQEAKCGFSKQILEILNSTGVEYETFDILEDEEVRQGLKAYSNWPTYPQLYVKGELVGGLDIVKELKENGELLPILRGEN
inactive: saracatinib -0.017 | sotrastaurin -0.066 | alvocidib -0.071 | Tubastatin A 0.015 | [1] 0.053 | defactinib -0.091 | rucaparib -0.063 | [2] -0.023 | encorafenib 0.029 | [3] -0.03

GBF1 (UniProt Q92538)
inactive: saracatinib -0.055 | sotrastaurin -0.103 | alvocidib -0.023 | Tubastatin A 0.034 | [1] -0.024 | defactinib -0.031 | rucaparib 0.044 | [2] 0.059 | encorafenib 0.104 | [3] -0.015

FANCD2 isoform 1 (UniProt Q9BXW9)
inactive: saracatinib -0.038 | sotrastaurin 0.017 | alvocidib -0.102 | Tubastatin A -0.053 | [1] -0.126 | defactinib -0.145 | rucaparib 0.051 | [2] 0.028 | encorafenib 0.009 | [3] -0.029

FANCI (UniProt Q9NVI1)
Chain of UniProt Q9NVI1 (Q9NVI1 whole entry, looked up): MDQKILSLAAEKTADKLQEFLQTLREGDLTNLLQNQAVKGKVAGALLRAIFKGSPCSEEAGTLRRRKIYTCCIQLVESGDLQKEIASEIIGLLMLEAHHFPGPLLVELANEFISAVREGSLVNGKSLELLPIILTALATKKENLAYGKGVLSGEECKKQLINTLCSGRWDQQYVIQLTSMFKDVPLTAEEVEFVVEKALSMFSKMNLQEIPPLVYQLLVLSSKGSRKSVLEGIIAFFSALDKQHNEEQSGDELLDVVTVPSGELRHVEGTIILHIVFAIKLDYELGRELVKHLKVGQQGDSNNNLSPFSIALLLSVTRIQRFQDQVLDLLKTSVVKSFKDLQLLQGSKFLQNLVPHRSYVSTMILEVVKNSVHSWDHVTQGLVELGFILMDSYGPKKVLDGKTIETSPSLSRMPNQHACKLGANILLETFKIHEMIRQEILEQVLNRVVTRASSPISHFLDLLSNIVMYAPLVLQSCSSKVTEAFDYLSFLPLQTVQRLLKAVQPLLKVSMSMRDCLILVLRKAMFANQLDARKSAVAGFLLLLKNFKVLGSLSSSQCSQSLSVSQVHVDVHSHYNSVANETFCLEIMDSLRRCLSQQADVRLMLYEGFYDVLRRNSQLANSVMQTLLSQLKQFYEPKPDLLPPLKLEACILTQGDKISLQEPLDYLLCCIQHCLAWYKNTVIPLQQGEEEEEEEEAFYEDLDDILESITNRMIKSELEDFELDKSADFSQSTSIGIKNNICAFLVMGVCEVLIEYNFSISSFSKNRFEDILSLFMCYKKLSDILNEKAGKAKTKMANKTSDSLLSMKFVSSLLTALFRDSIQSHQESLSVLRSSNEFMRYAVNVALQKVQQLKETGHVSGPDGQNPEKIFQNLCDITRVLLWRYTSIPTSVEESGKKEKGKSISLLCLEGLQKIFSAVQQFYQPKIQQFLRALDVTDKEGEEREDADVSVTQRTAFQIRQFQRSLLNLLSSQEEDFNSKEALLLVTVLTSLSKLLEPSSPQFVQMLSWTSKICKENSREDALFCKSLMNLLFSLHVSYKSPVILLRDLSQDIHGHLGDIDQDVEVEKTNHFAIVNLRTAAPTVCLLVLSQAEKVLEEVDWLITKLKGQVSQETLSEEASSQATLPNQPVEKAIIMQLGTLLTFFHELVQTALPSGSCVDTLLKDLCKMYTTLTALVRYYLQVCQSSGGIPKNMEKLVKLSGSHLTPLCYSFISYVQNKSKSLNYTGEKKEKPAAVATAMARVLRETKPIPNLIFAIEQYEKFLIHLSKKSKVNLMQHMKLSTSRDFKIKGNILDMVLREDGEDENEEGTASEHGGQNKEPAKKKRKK
inactive: saracatinib -0.022 | sotrastaurin -0.099 | alvocidib -0.13 | Tubastatin A -0.103 | [1] -0.111 | defactinib -0.179 | rucaparib 0.041 | [2] -0.002 | encorafenib 0.003 | [3] -0.02

FECH isoform 2 (UniProt P22830)
Chain of UniProt P22830 (P22830 whole entry, looked up): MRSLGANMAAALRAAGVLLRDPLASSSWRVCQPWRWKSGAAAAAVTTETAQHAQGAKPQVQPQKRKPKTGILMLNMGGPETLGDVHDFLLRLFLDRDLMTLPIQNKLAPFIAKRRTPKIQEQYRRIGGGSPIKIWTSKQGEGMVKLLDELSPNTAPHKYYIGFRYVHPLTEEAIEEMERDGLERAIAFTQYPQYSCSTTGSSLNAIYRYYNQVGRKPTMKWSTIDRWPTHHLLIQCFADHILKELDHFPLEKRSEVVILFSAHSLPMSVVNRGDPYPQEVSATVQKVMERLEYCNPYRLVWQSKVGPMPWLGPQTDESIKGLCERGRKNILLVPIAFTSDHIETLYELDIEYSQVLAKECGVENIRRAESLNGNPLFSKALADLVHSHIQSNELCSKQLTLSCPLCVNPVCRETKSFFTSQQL
inactive: saracatinib -0.035 | sotrastaurin 0.008 | alvocidib -0.016 | Tubastatin A -0.12 | [1] 0.245 | defactinib 0.102 | rucaparib 0.043 | [2] 0.538 | encorafenib -0.033 | [3] -0.116

FDXR isoform 7 (UniProt P22570)
Chain of UniProt P22570 (P22570 whole entry, looked up): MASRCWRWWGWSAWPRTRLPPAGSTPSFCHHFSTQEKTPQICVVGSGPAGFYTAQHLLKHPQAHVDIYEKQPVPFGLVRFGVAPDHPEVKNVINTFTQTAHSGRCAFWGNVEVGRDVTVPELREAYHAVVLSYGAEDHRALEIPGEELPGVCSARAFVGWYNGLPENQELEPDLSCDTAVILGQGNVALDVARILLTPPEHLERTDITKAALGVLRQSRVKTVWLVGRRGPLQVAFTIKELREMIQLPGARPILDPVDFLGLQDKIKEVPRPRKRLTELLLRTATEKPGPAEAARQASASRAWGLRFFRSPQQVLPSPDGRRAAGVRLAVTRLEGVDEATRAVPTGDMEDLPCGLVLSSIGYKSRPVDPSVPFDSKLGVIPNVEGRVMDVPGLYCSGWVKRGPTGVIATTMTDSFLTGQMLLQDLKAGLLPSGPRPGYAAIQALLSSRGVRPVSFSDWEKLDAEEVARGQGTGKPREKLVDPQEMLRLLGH
inactive: saracatinib -0.027 | sotrastaurin 0.116 | alvocidib -0.058 | Tubastatin A -0.01 | [1] -0.012 | defactinib -0.115 | rucaparib -0.035 | [2] 0.034 | encorafenib -0.034 | [3] -0.023

FRA10AC1 isoform 3 (UniProt Q70Z53)
Chain of UniProt Q70Z53 (Q70Z53 whole entry, looked up): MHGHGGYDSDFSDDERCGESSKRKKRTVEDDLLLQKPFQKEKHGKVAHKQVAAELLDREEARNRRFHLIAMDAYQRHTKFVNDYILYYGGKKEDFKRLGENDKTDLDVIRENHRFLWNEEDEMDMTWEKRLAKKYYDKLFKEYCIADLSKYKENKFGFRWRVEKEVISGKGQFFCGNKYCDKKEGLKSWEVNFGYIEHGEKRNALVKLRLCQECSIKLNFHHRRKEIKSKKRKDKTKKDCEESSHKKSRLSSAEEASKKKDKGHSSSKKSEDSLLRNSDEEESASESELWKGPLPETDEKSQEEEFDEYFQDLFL
inactive: saracatinib 0.125 | sotrastaurin 0.133 | alvocidib 0.132 | Tubastatin A -0.023 | [1] -0.01 | defactinib 0 | rucaparib -0.035 | [2] -0.196 | encorafenib -0.103 | [3] -0.067

FKBP4 (UniProt Q02790)
Chain of UniProt Q02790 (Q02790 whole entry, looked up): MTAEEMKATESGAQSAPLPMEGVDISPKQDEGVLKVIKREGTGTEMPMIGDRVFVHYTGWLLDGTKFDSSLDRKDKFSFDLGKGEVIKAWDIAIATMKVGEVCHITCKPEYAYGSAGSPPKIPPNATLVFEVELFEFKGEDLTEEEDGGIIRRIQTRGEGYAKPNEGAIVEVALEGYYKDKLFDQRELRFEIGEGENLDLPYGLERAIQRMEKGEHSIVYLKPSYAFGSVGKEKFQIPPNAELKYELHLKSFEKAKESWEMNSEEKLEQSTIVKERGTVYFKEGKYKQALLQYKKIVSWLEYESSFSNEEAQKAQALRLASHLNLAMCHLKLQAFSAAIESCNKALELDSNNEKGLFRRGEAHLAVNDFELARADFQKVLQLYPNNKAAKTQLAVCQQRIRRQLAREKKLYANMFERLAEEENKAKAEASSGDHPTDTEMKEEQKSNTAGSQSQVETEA
inactive: saracatinib -0.048 | sotrastaurin -0.022 | alvocidib -0.092 | Tubastatin A -0.009 | [1] 0.032 | defactinib -0.055 | rucaparib 0.016 | [2] 0.05 | encorafenib 0.026 | [3] -0.036

HRC (UniProt P23327)
inactive: saracatinib 0.063 | sotrastaurin 0.057 | alvocidib 0.02 | Tubastatin A -0.125 | [1] 0.009 | defactinib -0.011 | rucaparib 0.01 | [2] -0.057 | encorafenib -0.066 | [3] 0.043

GOLGB1 isoform 2 (UniProt Q14789)
inactive: saracatinib -0.056 | sotrastaurin -0.121 | alvocidib 0.124 | Tubastatin A 0.029 | [1] 0.048 | defactinib 0 | rucaparib 0.02 | [2] -0.001 | encorafenib -0.04 | [3] 0.003

IFI30 (UniProt P13284)
inactive: saracatinib 0.224 | sotrastaurin 0.063 | alvocidib -0.003 | Tubastatin A -0.028 | [1] -0.02 | defactinib -0.048 | rucaparib 0.006 | [2] 0.144 | encorafenib 0.009 | [3] 0.042

GAB2 (UniProt Q9UQC2)
Chain of UniProt Q9UQC2 (Q9UQC2 whole entry, looked up): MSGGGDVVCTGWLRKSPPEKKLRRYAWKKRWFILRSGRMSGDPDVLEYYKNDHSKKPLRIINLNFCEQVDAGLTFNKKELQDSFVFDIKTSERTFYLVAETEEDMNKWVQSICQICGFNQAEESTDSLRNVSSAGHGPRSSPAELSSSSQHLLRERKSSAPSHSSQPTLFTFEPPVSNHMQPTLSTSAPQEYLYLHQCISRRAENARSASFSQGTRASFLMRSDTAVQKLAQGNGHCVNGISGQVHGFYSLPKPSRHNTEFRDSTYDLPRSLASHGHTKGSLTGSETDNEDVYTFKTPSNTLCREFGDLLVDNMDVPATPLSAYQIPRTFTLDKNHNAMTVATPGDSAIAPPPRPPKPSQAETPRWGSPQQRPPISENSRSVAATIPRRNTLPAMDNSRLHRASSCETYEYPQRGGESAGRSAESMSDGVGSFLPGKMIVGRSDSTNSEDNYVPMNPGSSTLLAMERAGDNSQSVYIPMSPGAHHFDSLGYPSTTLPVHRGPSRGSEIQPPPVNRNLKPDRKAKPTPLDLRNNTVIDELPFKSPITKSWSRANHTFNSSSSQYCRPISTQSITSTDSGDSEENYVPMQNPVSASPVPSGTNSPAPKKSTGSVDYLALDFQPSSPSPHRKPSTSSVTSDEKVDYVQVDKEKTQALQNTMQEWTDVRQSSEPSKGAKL
inactive: saracatinib -0.164 | sotrastaurin 0.029 | alvocidib -0.053 | Tubastatin A -0.024 | [1] -0.575 | defactinib -0.194 | rucaparib 0.162 | [2] -0.137 | encorafenib -0.023 | [3] 0.116

GNB2 (UniProt P62879)
Chain of UniProt P62879 (P62879 whole entry, looked up): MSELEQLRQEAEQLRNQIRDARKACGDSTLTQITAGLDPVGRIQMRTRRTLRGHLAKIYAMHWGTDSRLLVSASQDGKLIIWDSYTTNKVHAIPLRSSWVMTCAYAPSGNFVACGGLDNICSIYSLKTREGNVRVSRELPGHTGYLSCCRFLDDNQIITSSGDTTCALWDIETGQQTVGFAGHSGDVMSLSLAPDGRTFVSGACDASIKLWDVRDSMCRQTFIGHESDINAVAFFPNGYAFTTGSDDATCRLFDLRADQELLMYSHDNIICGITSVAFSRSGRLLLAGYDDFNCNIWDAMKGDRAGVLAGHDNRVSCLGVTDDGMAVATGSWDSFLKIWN
inactive: saracatinib -0.033 | sotrastaurin 0.019 | alvocidib 0.001 | Tubastatin A 0.015 | [1] -0.002 | defactinib -0.028 | rucaparib -0.004 | [2] 0.039 | encorafenib 0.005 | [3] -0.065
